# Assay results reported in the supplement of paper PMC9694430.
# Where a name gives a salt, the structure may show the parent alone.
# Tested on: LOC_OS02G07810-cb001
# Experiment: thermal shift delta Tm vs DMSO control; higher = stronger stabilization (binding)
# Settings: 12.5 µM; protein concentration 2 µM
# Outline: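 Heating from 25°C to 95°C at 0.05°C/s, fluorescence was recorded for 19.5 μl wells of 2 μM E. coli-expressed, purified rice kinase domain in 100 mM potassium phosphate pH 7.5, 150 mM NaCl, 10% glycerol and 5 × SYPRO Orange with compound in DMSO. Boltzmann fits gave melting temperatures for this differential scanning fluorimetry assay. The shift reported is the mean of three replicates against the DMSO-only protein.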
# 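Note: purified Escherichia coli-expressed rice kinase domain construct.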
row,Compound,thermal shift delta Tm
1,CCNC(=O)Nc1ccc(-c2nc(N3CCOC[C@@H]3C)c3c(n2)C(C)(C)S(=O)(=O)C3)cc1,-0.58 °C
2,CN1CCN(c2ccc(OC(F)(F)F)c(Nc3ncc4c(n3)-c3c(c(C(N)=O)nn3CCO)CC4)c2)CC1,0.04 °C
3,C[C@@H](Oc1cc(-n2cnc3ccc(CN4CCN(C)CC4)cc32)sc1C(N)=O)c1ccccc1C(F)(F)F,1.22 °C
4,COc1cc(OC)cc(-c2cc3cnc(N)nc3nc2NC(=O)NC(C)(C)C)c1,-0.88 °C
5,COC(=O)c1ccc2c(c1)NC(=O)/C2=C(\Nc1ccc(N(C)C(=O)CN2CCN(C)CC2)cc1)c1ccccc1 [Nintedanib (BIBF 1120)],0.27 °C
6,"Cc1[nH]c(/C=C2\C(=O)Nc3ccccc32)c(C)c1CCC(=O)O [Orantinib (TSU-68, SU6668)]",1.32 °C
7,NC1(c2ccc(-c3nc4ccn5c(=O)[nH]nc5c4cc3-c3ccccc3)cc2)CCC1,0.4 °C
8,N#Cc1ccc2[nH]c(O)c(-c3ccc(CN4CCOCC4)cn3)c2c1,0.82 °C
9,C=C[C@@](C)(/C=C/c1ccc(O)cc1)CCC=C(C)C [Bakuchiol],-0.84 °C
10,Cn1cnc2c(F)c(Nc3ccc(Br)cc3F)c(C(=O)NOCCO)cc21,1.12 °C
11,CC(C)(C)c1nc(-c2ccc(NC(=O)Nc3cccc(C(F)(F)F)c3)c3ccccc23)c2c(N)nccn12 [kira6],0.03 °C
12,CC1=C(C(=O)Nc2cc3cn[nH]c3cc2F)C(c2ccc(C(F)(F)F)cc2)CC(=O)N1 (configuration not stated),0.72 °C
13,Cc1cn(-c2cc(NC(=O)c3ccc(C)c(Nc4nccc(-c5cnccn5)n4)c3)cc(C(F)(F)F)c2)cn1 [Radotinib],1.04 °C
14,COc1ncc(-c2ccc3nccc(-c4ccnnc4)c3c2)cc1NS(=O)(=O)c1ccc(F)cc1F,1.43 °C
15,CNC(=O)c1cc(COc2nnc(Nc3ccc(Cl)cc3)c3ccoc23)ccn1 [Telatinib],0.85 °C
16,COc1cc2nccc(Oc3ccc(NC(=O)C4(C(=O)Nc5ccc(F)cc5)CC4)cc3)c2cc1OC [Cabozantinib malate (XL184)],1.09 °C
17,C1=N/C2=N/c3ccc(OCCN4CCCC4)c(c3)COC/C=C/COCc3cccc(c3)C(=C1)N2 [Pacritinib (SB1518)],0.11 °C
18,N#Cc1cnc(Nc2cc(NC[C@H]3CNCCO3)c(C(F)(F)F)cn2)cn1,0.2 °C
19,COc1cc(N2CCN(C)CC2)ccc1Nc1nccc(-c2cn(C)c3cnccc23)n1,0.46 °C

row,Compound,thermal shift delta Tm
1,CC(C)(C)NS(=O)(=O)c1cncc(-c2cc(F)c3nc(N)nn3c2)c1,1.06 °C
2,CCNC(=O)C#Cc1ccc2c(C(=Nc3ccc(CN(C)C)cc3)c3ccccc3)c(O)[nH]c2c1,0.15 °C
3,O=C1NC(=O)[C@@H](c2cn3c4c(cccc24)CCC3)[C@@H]1c1c[nH]c2ccccc12 [Tivantinib (ARQ 197)],0.91 °C
4,O=S(=O)(c1cccc2c(I)cccc12)N1CCCNCC1,0.33 °C
5,CCN1CCN(Cc2ccc(C(=O)Nc3ccc(C)c(Oc4ccc5c(c4)CC(=O)N5)c3)cc2C(F)(F)F)CC1,1.19 °C
6,C[C@@H](Nc1cc(F)cc(F)c1)c1cc(C(=O)N(C)C)cc2c(=O)cc(N3CCOCC3)oc12,0.6 °C
7,C[C@H](CN(C)C)Oc1nc(Nc2cc3cccc(Cl)c3cn2)cnc1C#N,0.31 °C
8,CNC(=O)c1cc(Oc2ccc(NC(=O)Nc3ccc(Cl)c(C(F)(F)F)c3)cc2)ccn1 [Sorafenib],1.92 °C
9,COc1ccc(Cl)cc1NC(=O)Nc1cc(C)nc2ccccc12,1.12 °C
10,O=C(c1cccc(Cl)c1F)N1CCN(Cc2cccc(Nc3nccs3)n2)CC1,1.01 °C
11,CNC(=O)c1ccc(C)c(-n2c(C)cc(OCc3ccc(F)cc3F)c(Br)c2=O)c1,1.25 °C
12,CCn1c(-c2nonc2N)nc2c(C#CC(C)(C)O)ncc(OC[C@H]3CCCNC3)c21,0.56 °C
13,CCC[C@H](NC(=O)/C(C#N)=C/c1cccc(Br)n1)c1ccccc1 [Degrasyn (WP1130)],0.68 °C
14,OC1CCC(Nc2ncc3nc(Nc4c(F)cc(F)cc4F)n([C@H]4CCOC4)c3n2)CC1 (some centres not stated) [Tanzisertib(CC-930)],-0.22 °C
15,CN(C)C/C=C/C(=O)Nc1cc2c(Nc3ccc(F)c(Cl)c3)ncnc2cc1O[C@H]1CCOC1 [Afatinib (BIBW2992) Dimaleate],0.8 °C
16,Cc1cc(O)c(-c2ccc([C@@H](C)CN)cc2)c2c1[nH]c(=O)c1sccc12 [OTS514 hydrochloride],0.41 °C
17,Cc1ccc(F)c(NC(=O)Nc2ccc(-c3cccc4[nH]nc(N)c34)cc2)c1 [Linifanib (ABT-869)],1.34 °C
18,COc1cc(N2CCC(N(C)C)CC2)ccc1Nc1ncc(Cl)c(Nc2ccccc2P(C)(C)=O)n1,0.65 °C
